For 17 compounds, composite z-score and z-score results are on record in PubChem BioAssay.

Experiment [1] relates to XIP peptide (Xip251-270) binding. The experiment can be described thus: XIP fragment 251-270 binding compounds – biochemical, small-molecule microarray, fluorescence 635/667 nm, 0.1 µg/mL protein, primary screen (AID 1182). To be noted: fluorescent protein binding, 635 nm, higher = more signal, called active from +8 up or from −8 down.
Another experiment deals with XIP peptide (Xip251-270). Kind of experiment: compounds binding XIP fragment 251-270 – biochemical, small-molecule microarray, fluorescence 635/667 nm, 0.5 µg/mL protein, primary screen (AID 1183). To be noted: fluorescence 635 nm, higher = more signal.
Experiment [2] is described as follows: blood-stage malaria parasite viability loss – strain 3D7, DAPI fluorescence, 100 nL, primary screen (AID 1184).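 Also: parasites grown inside human red blood cells in medium with human serum.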 To be noted: P. falciparum 3D7 growth, 3 d, higher = more signal.
For experiment [3], the target named is Homeobox protein Hox-A13 (Mus musculus) (UniProt Q62424). Kind of experiment: disruptors of Hoxa13 oligonucleotide interaction – biochemical, fluorescence polarization, labeled oligonucleotide, primary screen (AID 1185). To be noted: Hoxa13:DNA binding, 15 min, higher = more signal, called active from +8 up or from −8 down.
Chain of Homeobox protein Hox-A13 (Mus musculus) (Q62424 whole entry, looked up): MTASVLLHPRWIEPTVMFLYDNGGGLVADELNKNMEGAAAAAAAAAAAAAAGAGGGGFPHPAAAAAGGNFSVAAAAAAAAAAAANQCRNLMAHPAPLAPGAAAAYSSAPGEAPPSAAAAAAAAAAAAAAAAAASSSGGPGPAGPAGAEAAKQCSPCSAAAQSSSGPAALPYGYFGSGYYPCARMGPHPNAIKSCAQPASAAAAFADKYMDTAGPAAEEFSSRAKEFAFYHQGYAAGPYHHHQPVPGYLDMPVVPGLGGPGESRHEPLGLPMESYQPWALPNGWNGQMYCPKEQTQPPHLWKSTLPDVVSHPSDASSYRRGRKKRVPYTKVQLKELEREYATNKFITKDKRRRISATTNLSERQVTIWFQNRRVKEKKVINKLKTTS
Experiment [4] can be described thus: blockers of DNA damage checkpoint Chk1 activation – imaging, HeLa, hydroxyurea, phospho-Chk1 antibody, percent positive cells, primary screen (AID 1186). The note with it: hydroxyurea-induced phospho-Chk1 immunofluorescence imaging, higher = more signal.
Experiment [5] can be described thus: blockers of DNA damage checkpoint Chk1 activation – imaging, HeLa, hydroxyurea, phospho-Chk1 nuclear intensity, primary screen (AID 1187). To be noted: hydroxyurea-induced phospho-Chk1 immunofluorescence imaging, higher = more signal.

Calls of active or inactive are those of the source. Unless noted, no rule for the calls is given here.

On to `Cc1ccc([C@H]2C(C(=O)O)=C[C@@H](C(C)C)N2S(=O)(=O)c2ccc(C)cc2)cc1`, for which the composite z-score was 0.165 (inactive) in experiment [1] and 0.386 with XIP peptide (Xip251-270). The z-score in experiment [2] is 1.65; in experiment [3], -4.3 (inactive); in experiment [4] it was -0.482 (inactive); in experiment [5], -1.01 (inactive).
With `CN1C(=O)C2C=CC(C(O)c3ccc(Br)cc3)N(Nc3ccccc3)C2C1=O` (configuration not stated), the results for the composite z-score (in experiment [1]; in the experiment on XIP peptide (Xip251-270)) were -0.115 (inactive) and 0.0244, respectively. Further, the z-score is 0.672 in experiment [2], -1.23 (inactive) in experiment [3], 0.247 (inactive) in experiment [4] and -0.122 (inactive) in experiment [5].
`[N-]=[N+]=Nc1ccccc1[C@H]1OC(c2ccc(OCCCO)cc2)=N[C@@]1(CCS(=O)(=O)c1ccccc1)C(=O)N1CCOCC1`: the composite z-score is 1.72 (inactive) in experiment [1] and 0.562 in the experiment with XIP peptide (Xip251-270). Moreover, the z-score in experiment [2] was -2.04; in experiment [3], -1.14 (inactive); in experiment [4], -0.0149 (inactive); in experiment [5], 0.0382 (inactive).
Take `CN(C)CCCC[C@@H]1NC(=O)[C@H]2C[C@@H](C(=O)NCCCCCNC(=O)CS)[C@@H](c3ccc(O)cc3)N2C1=O`: the values for the composite z-score (in experiment [1]; with XIP peptide (Xip251-270)) were -0.276 (inactive) and 0.903, respectively. In addition, the z-score in experiment [2] was -0.282; in experiment [3], -2.09 (inactive); in experiment [4] it was 0.358 (inactive); in experiment [5], 0.155 (inactive).
In the case of `O=C1OCC=C[C@H]2OC34C=CCN(c5ccc6ccccc6c5)C(=O)[C@H]3N(CCO)C(=O)[C@@H]4[C@@H]12` (some centres not stated), the figures for the composite z-score (in experiment [1]; in the experiment with XIP peptide (Xip251-270)) were 0.594 (inactive) and 0.605, respectively. Further, the z-score in experiment [2] is 0.666; in experiment [3], -5.78 (inactive); in experiment [4], 0.0775 (inactive); in experiment [5], 0.219 (inactive).
Turning to `COCCOC(=O)N1C(=O)[C@@]2(c3cc(C#CCC(C(=O)OC)C(=O)OC)ccc31)[C@H](c1ccc(OCCO)cc1)N1[C@H](c3ccccc3)[C@H](c3ccccc3)OC(=O)[C@H]1[C@@H]2C(=O)NC[C@H](O)c1ccccc1`, the composite z-score in experiment [1] was 0.234 (inactive); in the experiment on XIP peptide (Xip251-270), 0.851. In addition, the z-score in experiment [2] is -2.16; in experiment [3] it was 0.738 (inactive); in experiment [4] it was -0.411 (inactive); in experiment [5], -0.397 (inactive).
`COC(=O)[C@@]1(Cc2ccc(F)cc2)[C@H]2c3cc(C(=O)N(C)C)n(CCc4c[nH]c5ccc(OC)cc45)c3C[C@H]2CN1C(=O)c1ccccc1`: the results for the composite z-score (in experiment [1]; in the experiment on XIP peptide (Xip251-270)) were 0.661 (inactive) and -0.21, respectively. The z-score was -1.52 in experiment [2], -0.694 (inactive) in experiment [3], 0.737 (inactive) in experiment [4] and 0.0892 (inactive) in experiment [5].
Turning to `CC1CC/C=C\[C@H]2OC34C=CCN(Cn5nnc6ccccc65)C(=O)[C@H]3N(CCCO)C(=O)[C@@H]4C2C(=O)O1` (some centres not stated), the composite z-score in experiment [1] is 0.75 (inactive); with XIP peptide (Xip251-270), 0.13. In addition, the z-score is -0.0633 in experiment [2], -5.65 (inactive) in experiment [3], -0.86 (inactive) in experiment [4] and -0.909 (inactive) in experiment [5].
Regarding `CCCC[C@H]1OB(O)C[C@H]2C1=C(C)Cn1c(=O)n(-c3ccccc3)c(=O)n12`, the values for the composite z-score (in experiment [1]; in the experiment on XIP peptide (Xip251-270)) were -0.0734 (inactive) and 0.116, respectively. For the same compound, the z-score in experiment [2] was -2.15; in experiment [3], -0.581 (inactive); in experiment [4], -0.705 (inactive); in experiment [5] it was -0.679 (inactive).
Regarding `C=C(CCCC)C(=O)CC[C@H](OC(C)=O)c1ccc(CO)o1`, the composite z-score in experiment [1] is 0.35 (inactive); in the experiment with XIP peptide (Xip251-270) it was 0.0921. Further, the z-score in experiment [2] was -1.82; in experiment [3] it was -3.62 (inactive); in experiment [4], -0.059 (inactive); in experiment [5], -0.222 (inactive).
In the case of `COCCOC(=O)N1C(=O)[C@@]2(c3cc(C#CC4=CCCCC4)ccc31)[C@H](c1ccc(OCCO)cc1)N1[C@H](c3ccccc3)[C@H](c3ccccc3)OC(=O)[C@H]1[C@@H]2C(=O)Nc1nc2ccccc2s1`, the composite z-score in experiment [1] was -0.166 (inactive); in the experiment on XIP peptide (Xip251-270) it was 0.622. In addition, the z-score in experiment [2] is -1.29; in experiment [3] it was 3.94 (inactive); in experiment [4], -0.446 (inactive); in experiment [5], -1.1 (inactive).
For the compound `C=CCC(OC(C)=O)[C@@H]1[C@@H](N(Cc2cc3ccccc3o2)C(=O)c2ccc(-c3ccccc3)cc2)c2cc(OCCCO)ccc2N1C(=O)Cc1ccc2ccccc2c1` (some centres not stated), the composite z-score is -0.317 (inactive) in experiment [1] and -0.269 in the experiment with XIP peptide (Xip251-270). The z-score was -0.835 in experiment [2], -0.738 (inactive) in experiment [3], 0.485 (inactive) in experiment [4] and 0.467 (inactive) in experiment [5].
Regarding `CC(C)[C@H]1COC(=O)N1C(=O)[C@H]1[C@@H](c2ccccc2)N(c2ccccc2)O[C@@H]1C`, the composite z-score is 0.223 (inactive) in experiment [1] and 0.267 in the experiment with XIP peptide (Xip251-270). Besides, the z-score was 0.0321 in experiment [2], -3.46 (inactive) in experiment [3], -0.965 (inactive) in experiment [4] and -1.2 (inactive) in experiment [5].
Turning to `C=C(C)[C@@H]1CC=C(C(O)C2C=CC3C(=O)N(Cc4ccccc4)C(=O)C3N2n2cnnc2)CC1` (some centres not stated), the composite z-score in experiment [1] is -0.137 (inactive); with XIP peptide (Xip251-270), 0.3. The z-score in experiment [2] is -1.03; in experiment [3] it was -1.35 (inactive); in experiment [4], -0.0789 (inactive); in experiment [5], 0.265 (inactive).
In the case of `COC(=O)[C@@]1(Cc2ccc(F)cc2)[C@H]2c3cc(C(=O)N4CCCC4)n(Cc4ccc(Cl)c(C(F)(F)F)c4)c3C[C@H]2CN1C(=O)c1ccccc1`, the composite z-score was 0.15 (inactive) in experiment [1] and 0.625 in the experiment on XIP peptide (Xip251-270). The z-score in experiment [2] is -1.45; in experiment [3], -2.22 (inactive); in experiment [4] it was 0.612 (inactive); in experiment [5], -0.126 (inactive).
In the case of `CCCCCN1CC=CC23O[C@@H]4C=CCCOC(=O)C4[C@H]2C(=O)N(CCCO)[C@@H]3C1=O` (some centres not stated), the composite z-score in experiment [1] is 0.0154 (inactive); in the experiment with XIP peptide (Xip251-270), 0.466. The z-score is -1.54 in experiment [2], -3.33 (inactive) in experiment [3], -0.299 (inactive) in experiment [4] and -0.688 (inactive) in experiment [5].
Take `COCCn1c(C(=O)N2CCCC2)cc2c1C[C@H]1CN(C(=O)c3ccccc3)[C@@](Cc3ccc(OC)cc3)(C(=O)OC)[C@@H]21`: the composite z-score in experiment [1] is 0.541 (inactive); in the experiment with XIP peptide (Xip251-270) it was 0.603. For the same compound, the z-score in experiment [2] is -1.55; in experiment [3], -4.97 (inactive); in experiment [4], -0.598 (inactive); in experiment [5], -0.634 (inactive).
